Most compounds without a hit are left out; they make up all but 11% or so of the library.
IMPase cell inh = cell-permeable inhibitors of inositol monophosphatase (IMPase); P97697; CHO-M1 cells, IP1 accumulation, HTRF TR-FRET ratio; inhibition (IP1 accumulation), % at 46.1 µM; 120,000 tested, under 10 active; AID 901; active = well fitted curve in the direction sought with a large enough effect in the signal ratio, not every such curve was filed as active; inconclusive = small, poorly fitted or top-dose-only effect, or a change in a side signal; inactive = no such curve, though single readings can be large or run the other way; the % refers to the signal ratio;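 note: cells stimulated with carbachol in lithium chloride buffer; plate controls were DMSO basal wells for no effect and reference inhibitor wells for full effect; higher means more IMPase inhibition seen as more IP1 and lower FRET ratio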
Target sequence (P97697 whole entry, looked up): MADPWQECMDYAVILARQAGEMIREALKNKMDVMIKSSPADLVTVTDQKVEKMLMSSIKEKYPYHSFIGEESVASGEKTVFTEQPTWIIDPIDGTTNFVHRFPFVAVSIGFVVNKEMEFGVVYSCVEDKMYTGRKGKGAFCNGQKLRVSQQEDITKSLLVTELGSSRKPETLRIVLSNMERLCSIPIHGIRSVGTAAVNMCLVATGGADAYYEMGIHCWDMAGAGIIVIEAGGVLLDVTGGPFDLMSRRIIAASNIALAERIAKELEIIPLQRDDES
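Cellular IMPase inhibition is scored as a rise in cytosolic IP1, detected by competitive TR-FRET between d2-labelled IP1 and a europium anti-IP1 antibody. M1-expressing CHO cells were stimulated with carbachol for 30 min at 37C, with lithium (50 mM LiCl) present in the buffer.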
HPGD inh = HPGD (human) dehydrogenase inhibition; P15428; purified HPGD, NADH fluorescence kinetic, PGE2 substrate; Potency, µM, without a hit: at the top dose activity change, negative = inhibition, most hits filed as inhibitors; hit rate 4.3% among 150,000; AID 894; note: potency is the fitted concentration of half-maximal effect
Target sequence (P15428 whole entry, looked up): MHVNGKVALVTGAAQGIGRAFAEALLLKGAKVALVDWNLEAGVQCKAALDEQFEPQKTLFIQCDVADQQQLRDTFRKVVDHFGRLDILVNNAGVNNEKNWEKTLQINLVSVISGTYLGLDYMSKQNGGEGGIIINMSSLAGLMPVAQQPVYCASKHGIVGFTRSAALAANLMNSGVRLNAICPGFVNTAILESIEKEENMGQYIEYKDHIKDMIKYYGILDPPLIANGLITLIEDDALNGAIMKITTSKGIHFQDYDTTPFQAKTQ
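NADH formation kinetics: reaction with 30 uM PGE2 and 1 mM NAD+ (final), 20 nM enzyme, Tris-HCl pH 8 with Tween 20, after 15 min compound preincubation at room temperature. Fluorescence change, last versus first of five reads.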
PNC inhibitor = perinucleolar compartment assembly inhibition; activity change (PNC), negative = inhibition, % at 10 µM; PC3M PTB-GFP, PNC prevalence imaging, 16 h; stronger effect = lower value; hit rate 3.1% among 140,000;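 active = readout at or below -70, meaning at least 70% loss of cells showing the perinucleolar compartment, a nuclear body marking cancer cells; inconclusive = readout between -30 and a set limit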;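 note: plate controls were DMSO wells for no effect and camptothecin positive control wells for full effect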
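PC3M cells stably expressing PTB-GFP, 750–1000 cells/well, treated 16 h at 37 °C with compound (23 nl of library stock), in duplicate. After paraformaldehyde fixation and Hoechst stain, imaged at 20x; PNC prevalence scored by image analysis.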
IMPase Li cell = membrane-permeable IMPase blocker, potentiated with lithium; CHO-M1 cells, IP1 TR-FRET (IP-One), carbachol + lithium; Potency, µM (highest dose often 59.4 µM), for the others: at the top dose activity, negative = IMPase inhibition, most hits filed as inhibitors; hit rate 0.35% among 210,000; AID 1457; active = well fitted inhibition curve with a large enough effect; inconclusive = small, poorly fitted or top-dose-only effect; inactive = no such curve, though single readings can be large or run the other way;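 note: IP1 builds up when IMPase is blocked and the TR-FRET signal falls; potency is the fitted concentration of half-maximal effect; plate controls were basal vehicle for no effect and high inhibitor control for full effect; nearly all actives have a fitted effect of over 50% in size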
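Readout is a homogeneous TR-FRET IP1 immunoassay (Ex 320, Em 665 and 620), where raised cytosolic IP1 lowers signal. Cells were CHO-M1 treated 30 min at 37C with test compounds plus a little lithium; AC50 values came from Hill-equation fitting.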
ALDH1A1 inh = ALDH1A1 (human) enzyme inhibition; P00352; Purified ALDH1A1, NADH fluorescence, propionaldehyde substrate; Potency, µM (titrated, usually from 75.3 µM), inactives show at the highest dose activity, negative = inhibition, most hits filed as inhibitors; hit rate 7.3% among 220,000;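 note: potency is the fitted concentration of half-maximal effect; plate controls were no enzyme wells and a reference inhibitor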
Active calls of the source: *; ? = inconclusive; nt = no result shown; [ ] = dose if it differs, or a comment. Unless noted, calls come from the whole dose curve; as a rule, active = well fitted inhibition curve with a large enough effect (not every such curve was filed as active); inconclusive = small, poorly fitted or top-dose-only effect, or another doubt; inactive = no such curve, though single readings can be large or run the other way. Unless noted, % is set by controls: 0 for no effect and ±100 for the full control effect.

SMILES	IMPase cell inh	HPGD inh	PNC inhibitor	IMPase Li cell	ALDH1A1 inh
Cc1cc(OCc2ccc(C(=O)n3cccn3)o2)ccc1Cl	-3	32µM*	-119*	2%	0%
CC[C@H](C)[C@@H](NC(=O)O[C@@H]1C(=O)c2ccc(OC)cc2O[C@H]1c1cccc(C(F)(F)F)c1)C(=O)OC	nt	-2%	nt	18%	-3%
COc1ccc(Nc2nnc(SCC(=O)c3cc(C)n(CC4CCCO4)c3C)s2)cc1 (configuration not stated)	8	-26%	23	53%[38.3 µM]	6.3µM*
COc1ccc(Cc2nnc(SCC(=O)NCc3ccco3)o2)cc1	-9[1.84 µM]	20µM*	?	21%[38.3 µM]	?
C[N+]1(C)CCC[C@H]1C(=O)[O-]	1[20.6 µM]	6%	nt	5%	6%[20.9 µM]
COc1cccc(C(=O)N2CCCc3ccccc32)c1	-3	-8%	-85*	2%[38.3 µM]	-12%
COc1ccc(C)cc1NS(=O)(=O)c1ccc(NS(=O)(=O)c2ccc(NC(C)=O)cc2)cc1	-1	-13%	10	21%[38.3 µM]	22µM*
CCc1cccc(NS(=O)(=O)c2c(C)n[nH]c2C)c1	4	-11%	-100*	0%	2%
O=C(Cn1nnc(-c2ccccc2F)n1)Nc1ccc(S(=O)(=O)NC2CCCC2)cc1	0	7.1µM*	27	-16%[38.3 µM]	0%
CCc1ccc(NS(=O)(=O)c2ccc3[nH]cc(C(=O)N(C)Cc4ccco4)c(=O)c3c2)cc1	-3	-15%	-114*	1%[38.3 µM]	-6%
O=C(CSc1ccc(C(F)(F)F)cc1[N+](=O)[O-])Nc1ccc2ccccc2c1	nt	-7%	9	-5%	5.6µM*
COC(=O)C1Cc2c([nH]c3ccccc23)C(C)N1 (configuration not stated)	2	-6%	-91*	1%	1%
Cc1occc1C(=O)NNC(=O)c1ccc(Br)o1	nt	nt	nt	-3%	7%
Cc1ccc(COc2ccccc2C(=S)N2CCCC2)cc1	nt	nt	nt	20%	25µM*
O=C(CC(Cc1ccccc1)c1ccco1)NCc1ccco1 (configuration not stated)	nt	nt	nt	nt	-4%
CC(C)Nc1nc(NC(C)C)nc(SCCOC(=O)Nc2ccc(Cl)cc2Cl)n1	nt	-18%	5	8%	6%
Cc1ccccc1N=Cc1c(O)n(-c2nccs2)c(=O)c2ccccc12	nt	-9%	20	13%	-11%
O=[N+]([O-])c1ccc(NC(=S)N2CCN(c3ccc(F)cc3)CC2)cc1	4	-15%	44	12%[38.3 µM]	4%
CC(C)CCNC(=S)Nc1ccc2nc3n(c(=O)c2c1)CCCCC3	-8	4.5µM*	29	7%	?
COC(=O)c1cn(NC(=O)C2COc3ccccc3O2)c(=O)c2ccccc12 (configuration not stated)	1	-29%	-23	11µM*	?
CCOC(=O)c1cnc(-n2nc(C)cc2C)nc1Nc1ccc(N(C)C)cc1	-2	-19%	216	18%	20µM*
CN1CCC(=NNC(=O)CSCc2ccccc2)CC1	-4	-4%	5	-7%[38.3 µM]	25µM*
C=CCSC1=C(C#N)C(c2ccc(C(C)C)cc2)CC(=O)N1 (configuration not stated)	11	-14%	-1	21%[38.3 µM]	28µM*
CCc1nnc(NC(=O)C2CCN(c3cnccn3)CC2)s1	-1	-14%	?	4%[38.3 µM]	?
Cc1nn(-c2ccc(Cl)cc2)c(=O)c2ccccc12	nt	nt	nt	1%	5%
SMILES	IMPase cell inh	HPGD inh	PNC inhibitor	IMPase Li cell	ALDH1A1 inh
CC(C)C(NC(=O)C(Cc1ccc(O)cc1)NC(=O)C(NC(=O)C(F)(F)F)C(C)C)C(=O)O (configuration not stated)	nt	-13%	nt	-2%	2%
CCCCCC(=O)/C=C/[C@H]1[C@H](O)CC(=O)[C@@H]1C/C=C\CCCC(=O)O	nt	-9%	nt	9%	-1%
CC(C)c1ccc(C2NC(=S)NC3=C2C(=O)CCC3)cc1 (configuration not stated)	8	-2%	5	14%	4µM*
CCc1ccc(NC(=O)Cn2cnc3c(=O)n(C)c(=O)n(C)c32)cc1	nt	nt	nt	0%	1%
Cc1ccc(NC(=O)CN2C(=O)S/C(=C/c3ccc(-c4cc(C(=O)O)ccc4C)o3)C2=O)cc1C	-1	32µM*	8	39%[38.3 µM]	?
O=C(O)CC[C@H](NC(=O)c1ccccc1C(=O)O)C(=O)O	nt	-2%	nt	4%	-5%
CCOC(=O)C1CCCN(Cc2cc(Br)ccc2OC)C1 (configuration not stated)	13	-3%	39	25%[38.3 µM]	10µM*
Cc1cc([N+](=O)[O-])c2[nH]c(C(=O)N/N=C/c3ccccc3C(=O)O)c(-c3ccccc3)c2c1	7	?	26	8%[38.3 µM]	1.4µM*
CC(NC(=O)CCN1C(=O)c2ccccc2C1=O)c1ccc2c(c1)CCCC2 (configuration not stated)	nt	-3%	-113*	-3%	?
Cc1cccc2cc(CN(C(=O)c3cnccn3)C3CCCCC3)c(Cl)nc12	0[1.84 µM]	-15%	18	25%[38.3 µM]	-5%
Cc1ccccc1CN1C2=NCCN2C(=O)C2=C1CCN(Cc1ccccc1)C2	nt	-5%	nt	2%	6%[13.5 µM]
CN(N=O)C(=O)N[C@H]1[C@@H](O)[C@H](O)[C@H](CO)O[C@@H]1O	4[20.6 µM]	-4%	nt	8%	-11%[20.9 µM]
CCN(CC)CCNC(=O)COc1ccc(Cl)cc1Cl	2	1%	-17	-4%[38.3 µM]	9%
COc1ccc(CC(=O)N2CCN(C(=O)c3ccco3)CC2)cc1	13	?	7	5%[38.3 µM]	20µM*
CCn1c(CCn2c3ccccc3c3ccccc32)n[nH]c1=S	nt	?	12	2%	28µM*
CCCCc1cc2c(cn1)=C(OC(=O)c1cccs1)C(C)(OC(=O)CC)C(=O)C=2 (configuration not stated)	nt	-8%	nt	-1%	3.2µM*
CCOC(=O)Cn1c(=O)c2c(nc(N3CCOCC3)n2C)n(C)c1=O	-3	-7%	23	18%[38.3 µM]	1%
CCCS(=O)(=O)c1nc(S(=O)(=O)c2ccc(C)cc2)c(NCc2ccccn2)s1	nt	nt	nt	2%	14µM*
Clc1cccc(Nc2c3c(nc4ncnn24)CCC3)c1	4	16µM*	?	21%	?
O=C(NCc1cccnc1)C(=O)Nc1nc2ccccc2s1	nt	nt	nt	7%	1%
COc1cc(OC)c(C2CC(=O)N3CN(c4ccc(C)cc4)CSC3=C2C#N)cc1OC (configuration not stated)	4	7.1µM*	6	-3%[38.3 µM]	7.9µM*
Cc1cccc(Nc2nnc(SCc3cc(=O)n4cc(C)ccc4n3)s2)c1	nt	16µM*	?	10%	-9%
CN(C)S(=O)(=O)c1ccc(Cl)c(NC(=O)COC(=O)CNC(=O)c2ccco2)c1	nt	nt	nt	1%	?
CC1CCCN(C(=O)C(C)Sc2nc(-c3ccccc3)cc(C(F)(F)F)n2)C1 (configuration not stated)	2	16µM*	?	33%[38.3 µM]	-12%
Cc1cccc(OCCC(=O)Nc2ccc(F)c(Cl)c2)c1	nt	-16%	1	3%	-2%
COc1ccc2nc(NC(=O)CSC3=NCCS3)sc2c1	-1	-12%	?	4%[38.3 µM]	-7%
CCc1nc(Nc2ccc(OC)c(OC)c2)c2nnn(Cc3ccccc3Cl)c2n1	-1	?	-119*	28%	?

Compound activity: PubChem, National Center for Advancing Translational Sciences (NCATS)
